Most compounds without a hit are left out; they make up all but 3.2% or so of the library.
Tau fibril ThT – qHTS for Inhibitors of Tau Fibril Formation, Thioflavin T Binding; Microtubule-associated protein tau (Homo sapiens), P10636; recombinant tau K18 P301L, heparin-induced fibrillization, ThT fluorescence; Potency, µM (top dose mostly 57.4 µM), for inactives: at the highest dose activity, negative = inhibition, actives largely listed as inhibitors; 270,000 tested, 2.1% active; AID 1460, 2008; also: potency is read from the fitted curve at half-maximal effect; % is scaled to controls: 0 for no effect and ±100 for the full control effect; nearly all actives have a fitted effect of over 55% in size
Target sequence (P10636 561-689 P618L limits assumed): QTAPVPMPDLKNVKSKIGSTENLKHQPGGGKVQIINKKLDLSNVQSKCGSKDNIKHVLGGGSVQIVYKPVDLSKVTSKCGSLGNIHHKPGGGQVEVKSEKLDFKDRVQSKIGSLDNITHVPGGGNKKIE
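Fibril formation assay: tau K18 P301L at 15 uM with trace Alexa 594 label, heparin inducer 20 uM, pH 7 sodium acetate buffer, 37 C for 6 hr; endpoint ThT signal.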
JMJD2E inh – qHTS Assay for Inhibitors of Human Jumonji Domain Containing 2E (JMJD2E). 230,000 tested, 1.6% active. Potency, µM (highest dose often 57.1 µM), for the others: top-dose activity change, negative = inhibition, actives largely listed as inhibitors. JMJD2E catalytic domain, FDH-coupled NADH fluorescence (FDH is formaldehyde dehydrogenase). AID 2147, 2009. Lysine-specific demethylase 4E (Homo sapiens), B2RXH2; active = well fitted inhibition curve with a large enough effect, not every such curve was filed as active; inconclusive = small, poorly fitted or top-dose-only effect, or another doubt; inactive = no such curve, though single readings can be large or run the other way;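 also: potency is read from the fitted curve at half-maximal effect; 0% = wells with enzyme and -100% = buffer wells without enzyme; nearly all actives have a fitted effect of over 50% in size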
CBFb RUNX1 block – qHTS Assay for Compounds Blocking the Interaction Between CBF-beta and RUNX1 for the Treatment of Acute Myeloid Leukemia; AlphaScreen CBFb-His/RUNX1-biotin binding, biochemical; 230,000 tested, under 10 active; Runt-related transcription factor 1 (Homo sapiens) + Core-binding factor subunit beta …; Potency, µM (titrated, usually from 59.8 µM), without a hit: at the top dose activity, negative = inhibition, usual class: inhibitors; also: % of control where 0% means no effect
Target sequence (Q01196 whole entry, looked up): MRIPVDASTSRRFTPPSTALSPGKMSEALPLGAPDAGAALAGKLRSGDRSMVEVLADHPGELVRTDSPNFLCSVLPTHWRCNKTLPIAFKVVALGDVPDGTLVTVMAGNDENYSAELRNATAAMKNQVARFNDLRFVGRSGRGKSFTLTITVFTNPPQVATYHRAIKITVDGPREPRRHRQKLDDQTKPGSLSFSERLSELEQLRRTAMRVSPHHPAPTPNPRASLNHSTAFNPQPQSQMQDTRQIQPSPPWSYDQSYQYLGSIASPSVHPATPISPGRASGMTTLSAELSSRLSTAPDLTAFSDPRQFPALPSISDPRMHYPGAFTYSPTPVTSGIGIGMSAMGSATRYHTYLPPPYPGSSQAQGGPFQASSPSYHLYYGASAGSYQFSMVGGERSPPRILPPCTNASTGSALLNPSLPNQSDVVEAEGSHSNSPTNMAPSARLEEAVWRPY
Target sequence (Q13951 whole entry, looked up): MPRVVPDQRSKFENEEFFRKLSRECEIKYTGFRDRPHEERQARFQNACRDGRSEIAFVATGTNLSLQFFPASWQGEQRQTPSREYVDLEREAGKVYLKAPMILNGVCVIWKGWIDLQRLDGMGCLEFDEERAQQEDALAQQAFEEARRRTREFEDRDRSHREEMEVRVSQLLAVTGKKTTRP
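CBFb-His/RUNX1-biotin, 30 nM each, preincubated 20 min RT; compound 15 min RT; Ni + streptavidin beads 50 ng each, 90 min RT; AlphaScreen read.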
Lamin A splicing – qHTS Assay for Modulators of Lamin A Splicing | 200,000 tested, 0.01% active | Potency, µM (doses to about 46.1 µM), without a hit: top-dose ratio change, negative = inhibition, usual class: inhibitors | AID 1487, 2009 | HeLa LMNA splicing GFP/RFP minigene ratio, 48 h; active = well fitted inhibition curve with a large enough effect in the signal ratio, with a control signal flat, not every such curve was filed as active; inconclusive = small, poorly fitted or top-dose-only effect, or effect the other way, or a change in a side signal; the % refers to the signal ratio; also: potency is read from the fitted curve at half-maximal effect; % is scaled to controls: 0 for no effect and ±100 for the full control effect
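Read-out is the ratio of GFP to DsRed2 object intensity, acquired by 488 nm laser-scanning cytometry on HeLa lamin A-EGFP minigene reporter cells. Compound incubation 48 hrs at 37 °C in Opti-MEM with 2% FBS; DMSO 0.5% final.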
Tau fluor counter – Counterscreen qHTS for Inhibitors of Tau Fibril Formation, Fluorescence Polarization | 280,000 tested, 0.93% active | Potency, µM (doses to about 57.7 µM), for inactives: top-dose activity change, negative = decrease | tau K18 P301L (four-repeat tau fragment) Alexa594 fluorescence, heparin fibrillization; also: potency is read from the fitted curve at half-maximal effect; % is scaled to controls: 0 for no effect and ±100 for the full control effect; nearly all actives have a fitted effect of over 55% in size
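Human K18 P301L tau (15 uM unlabeled plus 0.24 uM Alexa 594-labeled, final) in 100 mM sodium acetate pH 7 was mixed with compound and 20 uM heparin and incubated 6 hr at 37 C.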
Tau fibril FP – qHTS for Inhibitors of Tau Fibril Formation, Fluorescence Polarization; 280,000 tested, 0.39% active; AID 1468, 2008; K18 P301L tau heparin fibrillization, Alexa594 FP, 6 h; Potency, µM (titrated, usually from 57.7 µM), inactives show top-dose activity, negative = inhibition, usual class: inhibitors; also: potency is read from the fitted curve at half-maximal effect; % is scaled to controls: 0 for no effect and ±100 for the full control effect; nearly all actives have a fitted effect of over 55% in size
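Compound effects on tau fibrillization are measured by Alexa 594 fluorescence polarization (ex 555, em 632 nm). K18 P301L tau is used at 15 uM with 0.24 uM labeled tracer, and 20 uM heparin induces aggregation over 6 hr at 37 C.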
The depositor's hits bear a star; ? = inconclusive; nt = no result given; ! = not active in a repeat; [ ] = remark or other dose. Unless noted, calls follow the shape of the dose curve; as a rule, active = well fitted curve in the direction sought with a large enough effect; inconclusive = small, poorly fitted or top-dose-only effect, or another doubt; inactive = no such curve, though single readings can be large; an effect the other way counts as inactive or inconclusive.

SMILES	Tau fibril ThT	JMJD2E inh	CBFb RUNX1 block	Lamin A splicing	Tau fluor counter	Tau fibril FP
O=C(C[n+]1ccccc1)c1ccc(NC(=O)c2ccccc2)cc1	-16%	-19%	-5%	23%[46 µM]	-17%	-2%
CC(C)Cn1c(=O)c2ccccc2n2c(CCC(=O)NCc3ccccc3Cl)nnc12	5%	nt	nt	nt	-3%	1%
CC(=O)C(Cl)C(=O)Nc1ccccc1 (centres undefined)	25µM*	-6%	0%	?	-15%	?
Cc1[nH]n(-c2ccccc2)c(=S)c1C=Nc1ccc([N+](=O)[O-])cc1	25µM*	6.3µM*	1%	12%	-19%	?
CCOc1ccc(C(=O)c2cn(CC(=O)Nc3cccc(OC)c3)c3cc4c(cc3c2=O)OCCO4)cc1	3%	nt	nt	nt	-17%	?
CN1C(=O)/C(=C/c2cc(N=Nc3ccccc3)ccc2O)SC1=S	4.5µM*	-7%	-14%	2%	6.3µM*[quencher]	?
C=CCn1c(=O)[nH]c2nc3cc(N=CN(C)C)c(C)cc3nc2c1=O	nt	?	7%	nt	1%	7%
S=C(NCc1cccnc1)Nc1ccc(Oc2ccc(Cl)cc2)cc1	-19%	-12%	5%	nt	13µM*[quencher]	?
CCC1Cc2cc(O)ccc2C2=C1c1ccc(O)cc1CC2CC (centres undefined)	nt	nt	-8%	nt	nt	nt
CCNc1ncc2nc(-c3ccc(Cl)cc3)c(=O)n(C[C@H]3CCCO3)c2n1	nt	nt	nt	-3%	nt	nt
CC[C@H]1C(c2ccc(F)cc2)=NN(c2ccccc2)[C@@H]1CO	?	nt	?	nt	22µM*[quencher]	?
Cc1[nH]c2ccccc2c1/C=N/NC(=O)CNC(=O)c1cccs1	?	0%	-1%	nt	?	4%
Cc1cc(Nc2cccc(C(F)(F)F)c2)nc2ccc(NC(=O)c3cncc(Br)c3)cc12	?	nt	nt	?	5µM*[quencher]	-8%
CCn1cc(C(=O)N2CCN(c3cccc(Cl)c3)CC2)c(=O)c2cc(S(=O)(=O)N3CCCCC3)ccc21	-7%	nt	nt	nt	-5%	-6%
CCCCCOc1ccc(/C=C/C(=O)Nc2sc(C)c(C)c2C(=O)OCC)cc1OC	28µM*	nt	nt	nt	-23%	?
O=C(Nc1ccc(Cl)cn1)c1cc2ccccc2o1	-8%	?	9%	0%	-6%	1%
CCc1ccc(S(=O)(=O)/N=C2/C=C(Sc3ncn[nH]3)C(=O)c3ccccc32)cc1	4µM*	3.5µM*	?	?	?	11µM*
O=C(Oc1ccccc1)N1CCN(c2ccc(F)cc2)CC1	-2%	3%	-2%	-1%	-6%	5%
COc1ccc(-c2nnc(SCC(=O)Nc3c(C)cccc3C)nc2-c2ccc(OC)cc2)cc1	-1%	nt	nt	nt	-10%	-8%
O=c1oc2ccccc2c(O)c1Cc1cc(Cl)c2cccnc2c1O	14µM*	5µM*	-5%	?	?	?
Cc1ccc2[nH]c3c(c2c1)CCC3=O	-23%	?	6%	?	-13%	2%
Cn1c(=O)c2c(SCC(=O)NCc3ccc(F)cc3)nc(-c3ccccc3Cl)nc2n(C)c1=O	4%	nt	nt	-11%[46 µM]	-3%	?
Cc1nnc(NC(=O)c2ccc(S(=O)(=O)N(C)Cc3ccccc3)cc2)o1	-13%	?	-2%	?	-8%	2%
CC(=O)Nc1ccc(N/C=C/C(=O)c2ccco2)cc1	10µM*	5%	4%	-1%	-18%	4%
CCc1ccc(NC(=O)CC2C(=O)N(c3cccc(OC)c3)C(=O)N2C2CCCC2)cc1 (centres undefined)	-1%	nt	nt	nt	-23%	-5%
SMILES	Tau fibril ThT	JMJD2E inh	CBFb RUNX1 block	Lamin A splicing	Tau fluor counter	Tau fibril FP
CCOC(=O)C1CCCN(C(=O)Cn2sc3nc(C)cc(C)c3c2=O)C1 (centres undefined)	11µM*	?	-2%	10%	-28%	25µM*
COc1ccc(N2CCN(CCCNC(=O)c3cc(Nc4ccc(OC)cc4OC)nc4ccccc34)CC2)cc1	18µM*	nt	nt	?	16µM*[quencher]	11%
O=C(O)c1ccc(N=c2oc3cc(O)ccc3cc2C(=O)NCc2ccccc2)cc1	28µM*	nt	-10%	17%[46 µM]	-10%	0%
CCOC(=O)c1cccc(NC(=O)C2CCN(S(=O)(=O)c3cn(C)cn3)CC2)c1	11%	nt	nt	?	7%	4%
CC(=O)c1cc(-c2ccccc2)n(CCC(=O)Nc2nc3c(C)cccc3s2)c1C	-1%	nt	nt	-5%[46 µM]	-6%	-4%
CCc1ccc(NC(=O)C(C)n2nnc3sc(-c4ccccc4)cc3c2=O)cc1 (centres undefined)	28µM*	nt	nt	nt	-17%	?
O=C(CS(=O)(=O)c1ccccc1)Nc1nc2ccccc2s1	-13%	10%	5%	nt	-13%	-9%
O=c1c(O)c(-c2ccc(O)c(O)c2)oc2cc(O)ccc12	5µM*	14µM*!	7%[21.7 µM]	?	?	9%
COc1cc(OC)c(C2CC(=O)N3CN(C)CSC3=C2C#N)cc1OC (centres undefined)	?	-9%	-10%	4%	-17%	?
CS(=O)(=O)N(CC(=O)NCC1CCCO1)c1cc(Cl)cc(Cl)c1 (centres undefined)	-3%	2%	7%	8%	-2%	4%
C/C(=N\NC(=O)c1cc(-c2cccnc2)nc2ccccc12)c1ccc(O)cc1O	7.9µM*	1%	8%	?	?	20%
CCc1ccc(NC(=O)c2cnn(-c3c(C)cccc3C)c2C2CCN(C(=O)OC(C)(C)C)CC2)cc1	-13%	nt	nt	-12%[46 µM]	-14%	-7%
Cc1ccc2cc(CN(Cc3ccc4c(c3)OCO4)Cc3nnnn3Cc3ccco3)c(=O)[nH]c2c1	-13%	?	-17%	4%	-16%	9%
CCCn1c(O)c(N=Nc2ccc3ccccc3n2)c2ccccc21	13µM*	15%	-1%	-14%	-6%	0%

Source: PubChem
